Only some compounds are listed: those with a hit (about 5.8% of all), similar ones and a draw of the others.
PINK1 expr mod: modulators of PINK1 expression; PINK1 immunofluorescence, high-content cytometry, 24 h; Potency, µM (top dose mostly 76.6 µM), for the others: at the highest dose activation (PINK1 increase), actives largely listed as activators; hit rate 0.2% among 410,000; active means well fitted activation curve with a large enough effect; inconclusive means small, poorly fitted or top-dose-only effect; cell line not stated here; further: % of control where 0% means no effect; nearly all actives have a fitted effect of over 65% in size
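A stable cell line was treated with compounds at 5 concentrations for 24 hours, with CCCP as control. PINK1 levels and mitochondrial localization were measured by immunofluorescence with mitochondrial, cell and nuclear markers after fixation, read by laser-scanning cytometry.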
12-LOX inh: blocks human arachidonate 12S-lipoxygenase. purified 12hLO, xylenol orange hydroperoxide absorbance. Potency, µM (titrated, usually from 108 µM), for the others: top-dose activity change, negative = inhibition, most hits filed as inhibitors. P18054. hit rate 1.1% among 580,000; further: on the % scale 0 is the no-effect control and ±100 the full control effect
Target sequence (P18054 whole entry, looked up): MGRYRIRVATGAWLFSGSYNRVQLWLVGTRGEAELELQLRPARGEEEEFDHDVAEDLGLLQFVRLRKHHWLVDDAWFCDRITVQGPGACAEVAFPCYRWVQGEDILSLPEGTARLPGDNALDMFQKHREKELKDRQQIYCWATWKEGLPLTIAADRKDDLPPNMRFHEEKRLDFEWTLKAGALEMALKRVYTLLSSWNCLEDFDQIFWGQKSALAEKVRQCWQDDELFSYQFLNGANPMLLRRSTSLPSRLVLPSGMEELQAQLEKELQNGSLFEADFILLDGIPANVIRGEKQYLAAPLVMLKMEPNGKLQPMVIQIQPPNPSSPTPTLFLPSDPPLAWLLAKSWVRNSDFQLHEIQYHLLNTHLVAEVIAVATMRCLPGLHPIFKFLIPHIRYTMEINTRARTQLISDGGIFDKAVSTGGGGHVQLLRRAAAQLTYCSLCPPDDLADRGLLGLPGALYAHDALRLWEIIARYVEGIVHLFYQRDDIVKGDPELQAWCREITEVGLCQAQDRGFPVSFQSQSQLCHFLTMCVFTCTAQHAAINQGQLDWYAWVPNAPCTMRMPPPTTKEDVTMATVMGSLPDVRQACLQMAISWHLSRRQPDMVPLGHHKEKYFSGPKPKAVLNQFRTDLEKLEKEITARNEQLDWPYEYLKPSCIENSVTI
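Purified human 12hLO (150 nM final) in 25 mM Hepes, 0.01% Triton X-100, pH 7.0 was preincubated 15 min at room temperature with compound. Then 40 uM arachidonic acid was added, 30 min. Hydroperoxide was read by Fe-XO absorbance ratio 573/405 nm.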
MCF10A rereplic: induces DNA re-replication in MCF 10a normal breast cells; AID 624296; Potency, µM (series often up to 46.1 µM), without a hit: at the top dose activity, positive = re-replication, actives largely listed as activators; MCF 10A DNA re-replication, Hoechst nuclear intensity, 48 h; hit rate 2.9% among 350,000; further: % of control where 0% means no effect; nearly all actives have a fitted effect of over 50% in size
SW480 rerep: DNA re-replication induction in SW480 cells; SW480 DNA re-replication, Hoechst DNA content imaging, 48 h; AID 624297; Potency, µM (series often up to 46.1 µM), for inactives: top-dose re-replication activation, hits mostly activators; hit rate 1.8% among 340,000; further: % of control where 0% means no effect; nearly all actives have a fitted effect of over 55% in size
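Cells (250 per well) received 23 nL compound or DMSO by pin tool and were kept 48 hr at 37 C, 5% CO2. Nuclei were then stained with Hoechst for 40 min and scanned for DNA content.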
KB-3-1 tox: kills parental KB-3-1 adenocarcinoma cells. KB-3-1 viability, CellTiter-Glo ATP luminescence, 72 h. Potency, µM (series often up to 46.1 µM), usual class: cytotoxic. hit rate 1.4% among 400,000; further: on the % scale 0 is the no-effect control and ±100 the full control effect; nearly all actives have a fitted effect of over 60% in size
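Parental KB-3-1 adenocarcinoma cells in phenol-red-free DMEM with 10% FBS were pin-treated with compounds at several concentrations, incubated 72 h at 37 °C, and viability read by CellTiter-Glo luminescence; concentration-effect curves were fitted after normalization.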
KB-V1 MDR tox: KB-V1 MDR subline cytotoxicity | KB-V1 MDR cells viability, CellTiter-Glo, 72 h | Potency, µM (titrated, usually from 46.1 µM), hits mostly cytotoxic | hit rate 3.4% among 400,000 | AID 1347076; further: on the % scale 0 is the no-effect control and ±100 the full control effect; nearly all actives have a fitted effect of over 60% in size
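Cytotoxicity via CellTiter-Glo luminescence after 72 h compound exposure at 37 degrees C. Cells: drug-selected KB-V1 line, DMEM phenol-red free plus 10% FBS. Compounds tested at multiple concentrations; normalized data fitted to concentration-effect curves.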
* = called active by the depositor; i = inactive; u = inconclusive; x = no result given; [ ] = remark or other dose. Unless noted, the call rests on the fitted dose curve; in most records, active means well fitted curve in the direction sought with a large enough effect; inconclusive means small, poorly fitted or top-dose-only effect, or another doubt; inactive means no such curve, though single readings can be large; an effect the other way counts as inactive or inconclusive. Potency means the concentration at half of the fitted maximal effect.

SMILES | PINK1 expr mod | 12-LOX inh | MCF10A rereplic | SW480 rerep | KB-3-1 tox | KB-V1 MDR tox
CCOC(=O)c1ccc(Nc2nc(-c3cc4cc(Br)ccc4oc3=O)cs2)cc1 | x | -23.0% | x | x | x | x
Cc1ccccc1Cn1nc(C)c(NC(=O)c2noc3c2CCCC3)c1C | -3.2%[38.3 µM] | -7.2% | 3.1% | -1.2% | u | 5.17µM*
Cc1ccc(-n2cc(C(=O)c3cc(Cl)ccc3O)cc(C#N)c2=O)cc1 | 17.8µM* | u | u | 7.4% | i | 16.4µM*
Cc1c(C)n(CCO)c2ncn3nc(CSc4nc5ccccc5o4)nc3c12 | x | -3.2% | x | x | x | x
CC1CCCc2c1nc1sc3c(c1c2-c1cccc(F)c1)CCCC3 (stereo unspecified) | x | -1.2% | x | x | x | x
Cc1cc(/C=N/NC(N)=S)c(C)n1-c1cccc(Cl)c1 | 1.8% | 39.8µM* | 2.7% | u | i | i
O=C(c1ccccc1)N(C(=O)c1ccccc1)c1ccccc1 | -0.1% | -13.0% | x | x | i | i
COc1cccc(NC(=O)CCC2CCN(C(=O)Cc3cccc(F)c3)CC2)c1 | 0.0% | 0.0% | 15.0% | -2.7% | x | x
O=C(Cc1ccc2ccccc2c1)NCCc1ccccn1 | x | -3.2% | x | x | x | x
O=C(c1ccccc1)N(Cc1cccnc1)C1(C(=O)Nc2ccccc2)CCCCC1 | -2.8% | -17.1% | 15.6% | u | u | 10.3µM*
Cc1ccc2c(C(=O)O)cc(-c3cccnc3)nc2c1C | x | 11.2% | x | x | x | x
CS(=O)(=O)N1CCC(C(=O)N2CCc3ccccc3C2)CC1 | 2.1%[38.3 µM] | -1.6% | -2.1% | 0.9% | i | i
Cc1cc(/C=C(\C#N)c2cccc(C(F)(F)F)c2)c(C)n1C | x | 39.8µM* | x | x | x | x
CCCc1noc(-c2ccn3c(CNC(=O)c4ccccc4F)nnc3c2)n1 | x | 50.1µM* | x | x | x | x
Cc1cc2c(cc1C)C(=O)CCC2 | 0.0% | -3.0% | x | x | i | i
O=C(Cn1cnc2c(Cl)cc(Cl)cc2c1=O)N1CCCC1c1ccc2c(c1)OCCO2 (stereo unspecified) | x | -9.1% | x | x | x | x
CN(Cc1cccc(F)c1)C(=O)CCNC(=O)Nc1ccccc1 | x | 1.9% | x | x | x | x
Cc1cc(C(=O)NC(=S)Nc2cccc(C(=O)O)c2C)ccc1[N+](=O)[O-] | 1.0% | 20µM* | -2.7% | 4.2% | i | i
Cc1cnccc1CN(C)C(=O)c1cc(COc2ccc(-n3cncn3)cc2)on1 | x | 101.6% | x | x | x | x
COc1ccc(COCC(O)CN2CCN(S(=O)(=O)c3c(F)cccc3F)CC2)cc1OC (stereo unspecified) | 0.0% | u | 10.4% | u | i | 13µM*
COc1cccc(OC)c1-c1nn2c(-c3cc(-c4ccccc4)n[nH]3)nnc2s1 | 16.9% | 0.0% | 14.6µM* | 9.2µM* | u | u
CCCCCCCCCCOC(=O)Cn1c(COc2ccccc2)[n+](C)c2ccccc21 | -1.5% | 0.0% | u | -2.1% | i | i
O=C1NCCCCCCN(C(=O)CN2CCCCCC2)[C@H]2C[C@H](c3nc(-c4cccnc4)no3)C[C@@H]12 | x | 97.5% | x | x | x | x
CCN1CCOC(CC(=O)Nc2cccc([N+](=O)[O-])c2)C1=O (stereo unspecified) | -1.2% | 0.0% | 20.6µM* | 109.1% | i | i
COc1cccc(C2CC(=O)Nc3cc4c(cc32)OCO4)c1OC(C)C (stereo unspecified) | 0.8% | -13.1% | x | x | i | i
Cc1ccc(C)c(S(=O)(=O)N2CCCC2CNC(=O)C(=O)NCC2CCCO2)c1 (stereo unspecified) | 3.0% | -14.0% | 27.2% | 5.8µM* | i | i
Cn1nc(C(=O)Nc2cccc(C(F)(F)F)c2)c2ccccc2c1=O | 3.0% | 10.1% | 1.2% | -3.0% | i | 8.2µM*
Cn1c2ccccc2c(=O)c2ccc(C#Cc3ccc(N)cc3)cc21 | 3.8% | u | u | 14.6µM* | i | i
COc1ccc(C(=O)N/N=C/c2ccc(OC)c(OS(=O)(=O)c3ccccc3)c2)cc1 | 1.2% | -1.1% | 28.2% | 8.9% | i | u

From PubChem BioAssay
